# Article PMC11062922 (Nature Chemical Biology, 2023)
# Read-outs that look alike come from different tables or passages of the source.
# Assays:
# Set-up in all cases: species or system human, MV4-11 + K-562 + COLO205 + SK-N-BE2 + OVCAR-8
# FLT3 = conditions: read-out: apparent Kd, n = 1
# MAP3K1 = conditions: read-out: apparent Kd, n = 1
# PDGFRB = conditions: read-out: apparent Kd; compound concentrations: 100 nM and 1000 nM (sheet 'Samples'), CATDS: 0.24481499220571501; n = 1
# TTN = conditions: read-out: apparent Kd, compound concentrations: 100 nM and 1000 nM (sheet 'Samples'), n = 1
# FLT4 = conditions: read-out: apparent Kd, n = 1
# MAP4K5 = conditions: read-out: apparent Kd, n = 1
# NUAK1 = conditions: read-out: apparent Kd; compound concentrations:100 nM and 1000 nM (sheet 'Samples'); n = 1
# NUAK2 = conditions: read-out: apparent Kd; compound concentrations:100 nM and 1000 nM (sheet 'Samples'); n = 1
# SLK = conditions: read-out: apparent Kd; compound concentrations:100 nM and 1000 nM (sheet 'Samples'); n = 1
# STK10 = conditions: read-out: apparent Kd, n = 1
# LCK = conditions: read-out: apparent Kd; compound concentrations: 100 nM and 1000 nM (sheet 'Samples'), CATDS: 8.5117028494468894E-2; n = 1
# MAP4K1 = conditions: read-out: apparent Kd; compound concentrations: 100 nM and 1000 nM (sheet 'Samples'), CATDS: 0.115744032998791; n = 1
# MAP4K2 = conditions: read-out: apparent Kd; compound concentrations: 100 nM and 1000 nM (sheet 'Samples'), CATDS: 7.8376321207257696E-2; n = 1
# MAP4K3 = conditions: read-out: apparent Kd; compound concentrations: 100 nM and 1000 nM (sheet 'Samples'), CATDS: 7.2653483868183794E-2; n = 1
# RET = conditions: read-out: apparent Kd, n = 1
# TNIK = conditions: read-out: apparent Kd, compound concentrations: 100 nM and 1000 nM (sheet 'Samples'), n = 1
# TNK1 = conditions: read-out: apparent Kd; compound concentrations: 100 nM and 1000 nM (sheet 'Samples'), CATDS: 9.7568423036534901E-2; n = 1
# ILK = conditions: read-out: apparent Kd; compound concentrations: 100 nM and 1000 nM (sheet 'Samples'), CATDS: 0.155345852963269; n = 1
# MAP2K1 = conditions: read-out: apparent Kd; compound concentrations: 100 nM and 1000 nM (sheet 'Samples'), CATDS: 0.15695729249265; n = 1
# MYLK3 = conditions: read-out: apparent Kd; compound concentrations: 100 nM and 1000 nM (sheet 'Samples'), CATDS: 0.17793919150823601; n = 1
# GARS = conditions: read-out: apparent Kd; compound concentrations: 100 nM and 1000 nM (sheet 'Samples'), CATDS: 0.112943260502492; n = 1
# MAP3K6 = conditions: read-out: apparent Kd; compound concentrations: 100 nM and 1000 nM (sheet 'Samples'), CATDS: 0.103040219928506; n = 1
# MTOR = conditions: read-out: apparent Kd; compound concentrations: 100 nM and 1000 nM (sheet 'Samples'), CATDS: 0.20477857042049299; n = 1
# PIK3C2A = conditions: read-out: apparent Kd; compound concentrations: 100 nM and 1000 nM (sheet 'Samples'), CATDS: 0.109461657335159; n = 1
# PIK3CA = conditions: read-out: apparent Kd; compound concentrations: 100 nM and 1000 nM (sheet 'Samples'), CATDS: 0.41958784794042803; n = 1
# PRKDC = conditions: read-out: apparent Kd; compound concentrations: 100 nM and 1000 nM (sheet 'Samples'), CATDS: 0.14221616768717599; n = 1
# RAB14 = conditions: read-out: apparent Kd; compound concentrations: 100 nM and 1000 nM (sheet 'Samples'), CATDS: 0.14270902117051201; n = 1
# GAK = conditions: read-out: apparent Kd; compound concentrations: 100 nM and 1000 nM (sheet 'Samples'), CATDS: 0.61346853975848203; n = 1
# FN3KRP = conditions: read-out: apparent Kd, compound concentrations: 100 nM and 1000 nM (sheet 'Samples'), n = 1
# MAPK10 = conditions: read-out: apparent Kd; compound concentrations: 100 nM and 1000 nM (sheet 'Samples'), CATDS: 0.114459990523153; n = 1
# MAPK11 = conditions: read-out: apparent Kd; compound concentrations: 100 nM and 1000 nM (sheet 'Samples'), CATDS: 0.104421690058707; n = 1
# MAPK14 = conditions: read-out: apparent Kd; compound concentrations: 100 nM and 1000 nM (sheet 'Samples'), CATDS: 0.43214609476913801; n = 1
# MAPK9 = conditions: read-out: apparent Kd; compound concentrations: 100 nM and 1000 nM (sheet 'Samples'), CATDS: 0.13499142741698; n = 1
# MAPKAPK2 = conditions: read-out: apparent Kd; compound concentrations: 100 nM and 1000 nM (sheet 'Samples'), CATDS: 0.49442009217898503; n = 1
# PIP4K2C = conditions: read-out: apparent Kd; compound concentrations: 100 nM and 1000 nM (sheet 'Samples'), CATDS: 0.103791319343203; n = 1
# MAP3K11 = conditions: read-out: apparent Kd; compound concentrations:100 nM and 1000 nM (sheet 'Samples'); n = 1
# PRKCA = conditions: read-out: apparent Kd; compound concentrations:100 nM and 1000 nM (sheet 'Samples'); n = 1
# PRKCB = conditions: read-out: apparent Kd; compound concentrations:100 nM and 1000 nM (sheet 'Samples'); n = 1
# STRADA = conditions: read-out: apparent Kd; compound concentrations:100 nM and 1000 nM (sheet 'Samples'); n = 1
# [1] = compound concentrations:100 nM and 1000 nM (sheet 'Samples')
compound,measurement,setting,value
O=C(Nc1n[nH]c2nc(-c3ccco3)c(Br)cc12)c1ccc(CN2CCCC2)cc1.O=C(O)[C@H](O)[C@@H](O)C(=O)O [SB-742352-AC],potency estimated from few doses,"FLT3; compound concentrations: 100 nM and 1000 nM (sheet 'Samples'), CATDS: 0.23628807978612301",1550 nM
same,potency estimated from few doses,"MAP3K1; compound concentrations: 100 nM and 1000 nM (sheet 'Samples'), CATDS: 0.23263789115969999",1600 nM
same,potency estimated from few doses,PDGFRB,1430 nM
same,potency estimated from few doses,TTN; CATDS: 0.29545284543589501,1010 nM
C[C@@H](Oc1cc(-n2cnc3cc(-c4cnn(C)c4)ccc32)sc1C(N)=O)c1ccccc1Cl [GSK580432A],potency estimated from few doses,FLT3; [1],1300 nM
same,potency estimated from few doses,FLT4; [1],1610 nM
same,potency estimated from few doses,MAP3K1; [1],129 nM
same,potency estimated from few doses,MAP4K5; [1],1040 nM
same,potency estimated from few doses,NUAK1,598 nM
same,potency estimated from few doses,NUAK2,525 nM
same,potency estimated from few doses,SLK,615 nM
same,potency estimated from few doses,STK10; [1],160 nM
CN(c1ccc(NC(=O)Nc2ccc(OC(F)(F)F)cc2)cc1)c1ccnc(Nc2cccc(S(N)(=O)=O)c2)n1 [GW806742X],potency estimated from few doses,"FLT3; compound concentrations: 100 nM and 1000 nM (sheet 'Samples'), CATDS: 0.14801329572366401",336 nM
same,potency estimated from few doses,"FLT4; compound concentrations: 100 nM and 1000 nM (sheet 'Samples'), CATDS: 0.285311181024344",122 nM
same,potency estimated from few doses,LCK,1110 nM
same,potency estimated from few doses,MAP4K1,536 nM
same,potency estimated from few doses,MAP4K2,1420 nM
same,potency estimated from few doses,MAP4K3,1830 nM
same,potency estimated from few doses,"MAP4K5; compound concentrations: 100 nM and 1000 nM (sheet 'Samples'), CATDS: 9.0249941941856496E-2",951 nM
same,potency estimated from few doses,"RET; compound concentrations: 100 nM and 1000 nM (sheet 'Samples'), CATDS: 0.14686027995557299",340 nM
same,potency estimated from few doses,TNIK; CATDS: 6.8078386206779196E-2,2360 nM
same,potency estimated from few doses,TNK1,783 nM
COc1cc[nH]c1/C=C1\C(=O)Nc2ccccc21 [RO0272159-000],potency estimated from few doses,"FLT3; compound concentrations: 100 nM and 1000 nM (sheet 'Samples'), CATDS: 0.77308167829792795",55.1 nM
same,potency estimated from few doses,ILK,1910 nM
same,potency estimated from few doses,MAP2K1,1850 nM
same,potency estimated from few doses,MYLK3,1280 nM
same,potency estimated from few doses,TNIK; CATDS: 0.18945964172461099,1080 nM
Nc1ncnc2c1ncn2-c1cccc2ccccc12 [SKF-97184],potency estimated from few doses,GARS,1670 nM
same,potency estimated from few doses,MAP3K6,2270 nM
same,potency estimated from few doses,MTOR,419 nM
same,potency estimated from few doses,PIK3C2A,1840 nM
same,potency estimated from few doses,PIK3CA,132 nM
same,potency estimated from few doses,PRKDC,896 nM
same,potency estimated from few doses,RAB14,889 nM
C#Cc1cccc(Nc2ncnc3cc(OCCOC)c(OCCOC)cc23)c1.Cl [GW459135A],potency estimated from few doses,GAK,949 nM
same,potency estimated from few doses,"STK10; compound concentrations: 100 nM and 1000 nM (sheet 'Samples'), CATDS: 0.42195435963049299",2060 nM
c1ccc(Nc2ncc(-c3ccccc3)o2)cc1 [GW549390X],potency estimated from few doses,"FLT3; compound concentrations: 100 nM and 1000 nM (sheet 'Samples'), CATDS: 0.74599434863178504",273 nM
same,potency estimated from few doses,TTN; CATDS: 0.37600950025420299,1330 nM
Cn1nc(-c2ccc(NC(=O)Nc3ccc4ccccc4c3)c(F)c2)c2cnc(NCCN3CCOCC3)nc21.O=C(O)C(F)(F)F [SB-750250-M],potency estimated from few doses,FN3KRP; CATDS: 1,1800 nM
Cl.Cn1c(=O)c(Oc2ccc(F)cc2F)cc2cnc(NC(C)(C)CO)nc21 [RO3305411-001],potency estimated from few doses,FN3KRP; CATDS: 0.10743943329960801,1390 nM
same,potency estimated from few doses,MAPK10,1100 nM
same,potency estimated from few doses,MAPK11,1550 nM
same,potency estimated from few doses,MAPK14,21.6 nM
same,potency estimated from few doses,MAPK9,640 nM
same,potency estimated from few doses,MAPKAPK2,16.8 nM
same,potency estimated from few doses,PIP4K2C,1590 nM
CN(C)C/C=C/C(=O)Nc1ccc(C(=O)Nc2cccc(Nc3ncc(Cl)c(-c4c[nH]c5ccccc45)n3)c2)cc1 [THZ1],potency estimated from few doses,FLT3; [1],1310 nM
same,potency estimated from few doses,FLT4; [1],904 nM
same,potency estimated from few doses,MAP3K11,743 nM
same,potency estimated from few doses,PRKCA,191 nM
same,potency estimated from few doses,PRKCB,727 nM
same,potency estimated from few doses,RET; [1],921 nM
same,potency estimated from few doses,STRADA,2370 nM
